mHTT-CaM PPI inh – inhibitors of human mutant huntingtin-calmodulin interaction; P42858; AlphaScreen His-mHTT/GST-CaM binding, luminescence; inhibition, % at 15 µM; 190,000 tested, 3.6% active; AID 1671202;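 further: 0% = both proteins with DMSO and 100% = one protein alone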
Pf apPOL inh – Pf-apPOL DNA polymerase inhibition | AID 1794808 | 210,000 tested, 0.25% active | Recombinant Pf-apPOL, molecular beacon fluorescence, 1.5 h | inhibition, % at 10 µM
* = called active by the depositor; nt = no result given; ! = a repeat was not active. This is a sample that favours compounds with a hit; in the whole collection about 3.5% have one here. No stated cut-off is given here; in the data, active means inhibition above about 50%; inactive means the rest.

SMILES	mHTT-CaM PPI inh	Pf apPOL inh
COc1ccccc1CCC(=O)N1CC2CN(S(=O)(=O)c3ccc(F)cc3)CC(C1)O2	30	-6
CC1=NN(c2cccc(Cl)c2)C(=O)/C1=C/c1ccc(Br)c([N+](=O)[O-])c1	81*	-3
Cc1ccc(NC(=O)c2c(-c3c(Cl)cccc3Cl)noc2C)c([N+](=O)[O-])c1	19	6
Cc1cc(C=O)c(C)n1-c1ccc(F)c(Cl)c1	13	-7
O=C(Nc1ccc2c(c1)OCO2)C1CCN(c2cc(N3CCSCC3)ncn2)CC1	48	-6
COc1cc(/C=C(\C#N)c2[nH]nc(N)c2C#N)cc(OC)c1OC	-5	-3
O=C(c1ccncc1)N1CCC(n2c(-c3ccsc3)nc3cccnc32)C1 (centres undefined)	0	-1
CCC(C)(C)NC(=O)c1csc2c1CCCC2	-6	-2
CC(C)c1ccc(CN2CC(C(=O)Nc3nc4ccccc4s3)CC2=O)cc1 (centres undefined)	100*	-4
COc1ccc(CNc2ccc(F)c(Cl)c2)c(OC)c1OC	54*	-5
COc1ccc(-n2nc3c(c2NC(=O)c2ccccc2C(F)(F)F)CS(=O)(=O)C3)cc1	4	-7
Cc1ccc(CC(=O)N2CCc3[nH]nc(C(=O)NC(C)C)c3C2)cc1	4	-8
O=C(Nc1ccc(N2CCCCC2)cc1)c1ccccc1[N+](=O)[O-]	20	-30
COc1ccc(-c2cc([C@H]3[C@@H]4C=CCC[C@@]4(C)C(=O)N3Cc3ccccc3)ccc2F)cc1	-4	-7
Oc1c(C(Nc2cccc(C(F)(F)F)c2)c2cccnc2)ccc2cccnc12 (centres undefined)	99*	-4
O=C1NN(c2ccc(Cl)cc2)C(=O)/C1=C/c1cccc(Br)c1	95*	-5
CC(C)Oc1ccc(C(=O)Nc2c3c(nn2C(C)(C)C)CS(=O)C3)cc1 (centres undefined)	2	-40
N#CC1=C(N)n2c(s/c(=C\c3ccc(O)cc3)c2=O)=C(C(N)=O)C1c1ccc(O)cc1 (centres undefined)	53*	-4
Cc1ccc(Cc2c(C)nc3nc(SCC(=O)NC4CC4)nn3c2C)cc1	3	-2
CCN(C)c1ccc(/C=C2/C(=O)N(c3ccc(Cl)c(Cl)c3)N=C2C)cc1	61*	-5
N#CC1=C(N)N(c2ccc(Cl)cc2)C2=C(C(=O)CCC2)C1c1cc(Br)cs1 (centres undefined)	55*	-10
CC1=NN(c2cccc(Cl)c2)C(=O)/C1=C/c1ccc(F)cc1	8	7
Cc1ccc(/C=C2\SC(c3ccccc3)=NC2=O)o1	56*	-6
Cc1cccc(CNC(=O)c2nn(C)c3c2CN(C(=O)COc2ccc(F)cc2)CC3)c1	63*	-3
Cc1[nH][nH]c(=O)c1C(c1ccc(Cl)cc1)C(C#N)C#N (centres undefined)	12	11
SMILES	mHTT-CaM PPI inh	Pf apPOL inh
CC1CC(C)CN(CC(O)COC2CC3CCC2(C)C3(C)C)C1 (centres undefined)	2	-3
COc1cc(/C=C2\C(=O)ON=C2C)cc(Br)c1OCc1ccc(C)cc1	70*	14
O=C(NCc1ccccc1)C1CCCN(c2cnn(Cc3ccccc3)c(=O)c2)C1 (centres undefined)	6	-7
COc1cccc(NC(=O)N2CCC(c3nc4cccnc4n3C)C2)c1 (centres undefined)	1	-5
O=C(NCCCn1ncccc1=O)c1ccc2c(c1)OCO2	-20	-4
CCc1onc(C)c1C1CCCN1C(=O)Nc1cc(Cl)ccc1C (centres undefined)	-5	-8
Cc1cccc2nnc(N3CCCC(C(=O)NC4CCCC4)C3)n12 (centres undefined)	-2	0
Cc1cccc(C(=O)N2CCc3c(c(C(=O)NCc4ccccc4)nn3C)C2)c1	88*	-12
O=C(Nc1ccc(F)cc1)N1CCC2(CC1)Nc1cc(F)ccc1-n1cccc12	48	0
Cc1ccc(NC(=O)Cn2ccc3c(=O)[nH]ccc32)c(C)c1	-4	21
COc1ccc(N=Cc2cc3c(cc2O)OC(N)=C(C#N)C3c2cccc(F)c2)cc1 (centres undefined)	81*	4
Cn1ccnc1SCC(=O)N1c2ccccc2Sc2ccc(C(F)(F)F)cc21	53*	-1
C#CCN1C(=O)C(O)(CC(=O)c2ccc3c(c2)CCCC3)c2ccccc21 (centres undefined)	14	-6
CCOC(=O)c1cnc2nc(C)ccc2c1Nc1ccc(F)c(Cl)c1	68*	-10
CC1(C)C(C=C(Cl)Cl)C1C(=O)Nc1ccccc1[N+](=O)[O-] (centres undefined)	56*	-3
CCC(C#N)(c1ccccc1)c1ccc(N=Cc2cc(Cl)cc(Cl)c2O)cc1 (centres undefined)	nt	26
Cc1nnc(NC(=O)c2ccc(S(=O)(=O)NCc3ccc4c(c3)OCO4)o2)s1	100*	-4
COc1ccc(NC2=CC(=NS(=O)(=O)c3ccc(C)cc3)c3ccccc3C2=O)cc1	46	-5
COc1ccc(C=C2Oc3c(ccc4c3CN(Cc3ccncc3)CO4)C2=O)c(OC)c1OC	0	-19
O=C(c1ccccc1)c1c(-c2ccccc2)csc1Nc1ccccc1	nt	6
CN(C)CCNC(=O)CC12CC3CC(C1)CC(c1ccccc1)(C3)C2	64*	-2
O=C(NCCCn1ccnc1)c1ccc(Cl)cc1	-4	2
CC(C)NC(=O)c1ccc(OCC2CCCN(C(=O)c3ccc(C#N)cc3)C2)cc1 (centres undefined)	18	-6
CC(=O)N1c2c(cc(Br)cc2S(=O)(=O)Nc2ccc(C(F)(F)F)cc2)CC1C (centres undefined)	91*	-1
O=c1oc2ccc(Cl)cc2n1CNc1ccccc1	6	-20
SMILES	mHTT-CaM PPI inh	Pf apPOL inh
CCN(Cc1ccccc1)S(=O)(=O)c1cc(C(=O)Nc2ccc(F)c(F)c2)ccc1F	-26	53*
COC(=O)[C@@H]1[C@H]2SC(C)(C)[C@H](C(=O)OC)N2C(=O)N1Cc1ccccc1	3	3
CC(C)NC(=O)C1CCN(c2cncnc2N2CCN(C)CC2)CC1	-2	-4
COc1ccccc1OCc1nc(C(=O)N2CCN(C)CC2)cs1	-1	-1
CCOc1ccc(-c2cn3c(CC(=O)NCc4ccccn4)csc3n2)cc1	5	-15
COc1ccc(NCC(=O)N2c3ccccc3Sc3ccccc32)cc1	60*	3
CC(C)c1ccc(/C=C2/SC(=NC3C(=O)C=CCC3=O)N(c3ccccc3)C2=O)cc1 (centres undefined)	4	-2
O=C(Nc1ccc(F)c(F)c1)c1ccc(F)c(S(=O)(=O)NCCc2ccc(Cl)cc2)c1	50*	-23
CSc1ccccc1NC(=O)C(c1ccccc1)n1cccc1 (centres undefined)	60*	15
NS(=O)(=O)c1cc(Cl)sc1Cl	nt	-4
COc1ccccc1-c1cnn2c(C)cc(C)nc12	-15	-2
COc1ccc(CNC(=O)[C@@H]2CC=C[C@@H]3CCN(Cc4ccccc4)C(=O)[C@@H]32)cc1	5	0
CCCc1c(C(=O)N2CCN(C(C)=O)CC2)cnn1-c1ccc(Cl)c(Cl)c1	47	-6
CCCc1cc(C2CCCN2C(=O)Nc2ccc(C)c(Cl)c2)no1 (centres undefined)	-9	-2
Cc1cc(C)n(-c2cc(NC(C)C)ncn2)n1	-1	-4
COc1ccc2c(c1)CN(c1ccc(C)cc1C)CO2	-9	0
Cc1ccc(NC(=O)c2cc(Cl)c(Cl)cc2C(=O)O)cc1C	1	-3
